# Assay outcomes: PubChem BioAssay, National Center for Advancing Translational Sciences (NCATS)
# JMJD2A Tudor inh: JMJD2A Tudor domain (human) inhibition; hit rate 4.4% among 390,000; Potency, µM (highest dose often 114 µM), for inactives: top-dose activity change, negative = inhibition, hits mostly inhibitors; AlphaScreen JMJD2A-Tudor / H3K4me3 peptide binding; AID 504339; further: on the % scale 0 is the no-effect control and ±100 the full control effect; nearly all actives have a fitted effect of over 50% in size
# Target sequence (O75164 whole entry, looked up, the tested form may be a part): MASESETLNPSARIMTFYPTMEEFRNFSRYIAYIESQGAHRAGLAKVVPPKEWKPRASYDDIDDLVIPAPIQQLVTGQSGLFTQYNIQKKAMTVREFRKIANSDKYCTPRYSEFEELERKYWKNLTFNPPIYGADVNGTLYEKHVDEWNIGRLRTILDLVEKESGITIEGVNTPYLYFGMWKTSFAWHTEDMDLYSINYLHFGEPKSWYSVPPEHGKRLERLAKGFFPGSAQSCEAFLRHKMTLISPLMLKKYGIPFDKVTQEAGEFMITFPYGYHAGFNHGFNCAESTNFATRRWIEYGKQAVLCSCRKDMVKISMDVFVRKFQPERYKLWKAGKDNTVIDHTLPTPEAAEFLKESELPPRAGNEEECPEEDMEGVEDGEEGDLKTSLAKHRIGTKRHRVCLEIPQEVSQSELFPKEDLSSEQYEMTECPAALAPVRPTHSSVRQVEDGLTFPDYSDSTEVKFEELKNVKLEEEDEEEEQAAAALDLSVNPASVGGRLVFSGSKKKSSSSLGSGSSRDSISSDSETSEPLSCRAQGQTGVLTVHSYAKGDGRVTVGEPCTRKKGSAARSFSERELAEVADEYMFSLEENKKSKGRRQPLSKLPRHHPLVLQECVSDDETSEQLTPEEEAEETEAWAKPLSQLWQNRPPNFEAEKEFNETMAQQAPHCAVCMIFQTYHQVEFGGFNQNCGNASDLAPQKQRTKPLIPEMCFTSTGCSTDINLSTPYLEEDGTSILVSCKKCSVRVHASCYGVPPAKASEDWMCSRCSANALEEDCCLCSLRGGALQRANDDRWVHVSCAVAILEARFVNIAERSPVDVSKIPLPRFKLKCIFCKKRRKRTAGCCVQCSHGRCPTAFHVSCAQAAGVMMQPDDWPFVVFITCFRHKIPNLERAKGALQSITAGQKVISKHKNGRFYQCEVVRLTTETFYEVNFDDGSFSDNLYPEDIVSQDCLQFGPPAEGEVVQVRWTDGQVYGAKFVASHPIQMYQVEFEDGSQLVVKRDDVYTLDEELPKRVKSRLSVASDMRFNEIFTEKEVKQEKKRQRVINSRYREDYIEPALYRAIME
# HP1b chromo inh: HP1-beta chromodomain-methylated histone interaction inhibition | AlphaScreen HP1-beta / biotin-H3K9me3 peptide binding | Potency, µM (titrated, usually from 114 µM), without a hit: top-dose activity change, negative = inhibition, hits mostly inhibitors | hit rate 0.56% among 390,000 | AID 540317; further: nearly all actives have a fitted effect of over 70% in size
#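 HP1-beta protein (50 nM final) preincubated 30 min at room temperature with biotinylated H3(1-18)K9me3 peptide (50 nM) in PBS pH 7.4, 0.01% Tween-20, then compound added for 30 min. AlphaScreen streptavidin donor/nickel chelate acceptor beads (10 ug/mL final), 30 min dark, luminescence read.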
# BAZ2B inh: blocks human BAZ2B | AlphaScreen BAZ2B-H3K14Ac peptide displacement | Potency, µM (titrated, usually from 114 µM), for the others: at the top dose activity change, negative = inhibition, actives largely listed as inhibitors | hit rate 4.4% among 360,000; further: on the % scale 0 is the no-effect control and ±100 the full control effect; nearly all actives have a fitted effect of over 60% in size
#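 AlphaScreen displacement: compounds (up to 110uM) incubated 30 min at room temperature with a preformed 50 nM BAZ2B/50 nM biotinylated H3K14Ac peptide complex in PBS pH 7.4 with Tween-20. Donor and acceptor beads at 10 ug/mL final added, 20 min light-protected before reading.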
# G9a block: G9a (human) methyltransferase inhibition; Q96KQ7; G9a H3K9 monomethylation, AlphaScreen, 2 h; Potency, µM (doses to about 102 µM), for the others: top-dose activity, negative = inhibition, hits mostly inhibitors; hit rate 8.8% among 350,000; further: on the % scale 0 is the no-effect control and ±100 the full control effect; nearly all actives have a fitted effect of over 75% in size
#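 Using a bead-based AlphaScreen, monomethylated H3K9 product from 2 h room-temperature reactions (G9a 20 nM, peptide 500 nM, SAM 20 uM) was detected with 0.5 ug/mL rabbit anti-H3K9me1 antibody.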
# L3MBTL1 inh: L3MBTL1 (human) inhibition | Q9Y468 | AlphaScreen L3MBTL1–H3K9me1 peptide binding | Potency, µM (highest dose often 57.1 µM), inactives show top-dose activity, negative = inhibition, hits mostly inhibitors | hit rate 0.66% among 230,000; further: on the % scale 0 is the no-effect control and ±100 the full control effect; nearly all actives have a fitted effect of over 60% in size
#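 L3MBTL1 (50 nM) pre-complexed 30 min with biotinylated H3(1-15)K9me1 peptide (75 nM), then compounds added for 30 min at room temperature; AlphaScreen streptavidin donor/nickel chelate acceptor beads (10 ug/mL final) read after 30 min dark incubation.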
# Sfp PPTase inh: Sfp phosphopantetheinyl transferase inhibition | Q9F4F7 | Biochemical Sfp PPTase activity, qHTS | Potency, µM, for inactives: largest response in the series, negative = inhibition, hits mostly inhibitors | hit rate 3.5% among 310,000 | AID 1490;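 further: the enzyme is Sfp with the accession as filed and its product quenches rhodamine fluorescence; 0% = enzyme reaction without inhibitor and -100% = no enzyme wells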
#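 Buffer: 50 mM Hepes-Na pH 7.6, 10 mM MgCl2, 0.01% Nonidet P-40, 0.01% BSA. Enzyme 15 nM, pre-exposed to compound 15 min; substrates then added and fluorescence change tracked over 30 min.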
# The depositor's hits bear a star; ? = inconclusive; . = not tested or not shown; [ ] = dose if it differs, or a comment. A selection: hits, their analogues and other compounds. The true share with any hit is near 12%. The call rests on the fitted dose curve; in most records, active means well fitted curve in the direction sought with a large enough effect; inconclusive means small, poorly fitted or top-dose-only effect, or another doubt; inactive means no such curve, though single readings can be large; an effect the other way counts as inactive or inconclusive. Potency means the concentration at half of the fitted maximal effect.
SMILES,JMJD2A Tudor inh,HP1b chromo inh,BAZ2B inh,G9a block,L3MBTL1 inh,Sfp PPTase inh
Cc1ccc(CNc2ccc(N3CCOCC3)cc2)cc1,45µM*,?,32µM*,28µM*,?,-21%
Cc1ccc(Cl)c2c1=NC(=O)C=2c1[nH]c(=S)[nH]c1O,-26%,?,?,7.9µM*,-14%,40µM*
Cc1cccc(C(=O)OCC(=O)c2ccc3c(c2)NC(=O)CO3)c1,-1%,32%,.,.,-2%,.
Cc1cccc(NC(=O)CNC(=O)CSc2ncccn2)c1C,3%,30%,.,.,4%,.
O=C(NNc1nc2cc3c(cc2s1)OCO3)c1ccccc1,-18%,28%,-6%,28µM*,-10%,?
CSc1cc2c(s1)c1cnn(Cc3cccc(N)c3)c(=O)c1n2C,3.5µM*,.,.,.,.,.
Cc1ccc(CNc2ncnc3[nH]ncc23)o1,-9%,8%,.,.,.,.
O=C(O)c1ccc(-n2c(-c3ccc(Br)cc3)n[nH]c2=S)cc1,7.1µM*,32%,-25%,?,.,?
CCOC(=O)CC(=O)CSc1nc2nc(C)cc(C)n2n1,-14%,19%,1%,?,.,56µM*
CC12CN3CC(c4ccccc4)(CN(C1)C3c1ccc(O)cc1)C2=O (configuration not stated),-13%,8%,-12%,4%[59 µM],.,.
CCOC(=O)Cn1c(=O)c2c(nc(N3CCOCC3)n2Cc2ccccc2)n(C)c1=O,-17%,22%,-13%,2%[59 µM],.,.
O=C(CN1CCN(CC(=O)Nc2ccccc2F)CC1)Nc1ccc(Cl)c(C(F)(F)F)c1,-9%,35%[57 µM],2%,-16%[59 µM],.,.
C=CCn1c(SCc2nc(N)nc(N(C)C)n2)nnc1-c1cccnc1,-11%,21%,?,50µM*,-3%,16%
O=C(O)c1cccc(COc2ccc3c(c2)CCC3)c1,-13%,-8%,19%,50µM*,22µM*,6%
CCCCc1c(C)c(C#N)c2nc3ccccc3n2c1Nc1c(C)n(C)n(-c2ccccc2)c1=O,10%,72%,-34%,17%,10%,-6%
COc1cc2oc(=O)cc(-c3ccc(-c4sccc4C=O)cc3)c2c(OC)c1OC,.,.,.,14%[59 µM],.,18%
CC1=C(C(=O)OCC(C)C)C(c2cc3c(cc2Br)OCO3)NC(=O)N1C (configuration not stated),-14%,10%,0%,?,3%,-16%
O=C(Nc1cccc(-c2ccc(N3CCCCC3)nn2)c1)C(F)(F)F,-1%,40%,23%,12%,.,5%
Cc1ccccc1C(=O)OC1OC(=O)C(Cl)=C1Nc1ccc(C(=O)O)cc1 (configuration not stated),14µM*,?,1%,?,?,-11%
COc1cc(C(N)=O)cc(Cl)c1OC,-9%,14%,-1%,?,1%,6%
Cc1c(C(=O)Oc2ccc(-c3cnc4ccccc4n3)cc2)cccc1[N+](=O)[O-],-34%,17%,-24%,20µM*,-1%,50µM*
CC(c1ccccc1)C1C(C#N)=C(N)SC(N)=C1C#N (configuration not stated),?,23%,12%,16µM*,-3%,22µM*
CCn1c2ccccc2c2cc(CN3CCN(Cc4ccccc4Cl)CC3)ccc21,7.1µM*,?,50µM*,3.5µM*,.,.
Cc1csc(C(C#N)C(=O)c2cc3ccccc3o2)n1 (configuration not stated),?,-11%,?,-23%[59 µM],-4%,50µM*
COc1ccc(C2=NOC(C)(c3sc(-c4ccc(Cl)cc4)nc3C)C2)cc1 (configuration not stated),1%,39%,.,.,.,.
SMILES,JMJD2A Tudor inh,HP1b chromo inh,BAZ2B inh,G9a block,L3MBTL1 inh,Sfp PPTase inh
Cn1ncc2c(NCc3ccc(Cl)cc3)ncnc21,-14%,35%,1%,-3%[59 µM],.,.
CN(C(=O)c1ccno1)c1nnc(-c2cnccn2)s1,-31%,46%,1%,-47%,8%,50µM*
Cc1nn(-c2ccccc2)c(Cl)c1/C=N/NS(=O)(=O)c1ccc(Br)cc1,-28%,11%,-12%,-22%,-2%,-9%
CCN1CCN(c2oc(COc3ccc(-c4ccccc4)cc3)nc2C#N)CC1,?,-60%,32µM*,40µM*,?,?
Cc1cccc(C(=O)NCC(=O)OCc2cc(=O)n3nc(CC(C)C)sc3n2)c1,-2%,11%,-7%,10%[59 µM],.,.
COc1ccc(C2=Nn3c(nnc3-c3ccccn3)SC2)cc1,40µM*,25%,25µM*,-97%,?,-9%
CCOC(=O)c1c(N)ssc1=S,?,?,?,1µM*,-2%,22µM*
CCOc1ccc(-n2c(N)c(C(=O)NCc3ccco3)sc2=S)cc1,-32%,-59%,-39%,?,-1%,13µM*
CC(=O)OCC(NC(=O)C(CCCCNC(=O)OCc1ccccc1)NC(=O)OC(C)(C)C)C1OC(n2cc(F)c(=O)[nH]c2=O)C(OC(C)=O)C1OC(C)=O (configuration not stated),-9%,46%,.,.,.,21%
Cc1ccc(C)c(NC(=O)Cn2c(=O)n(Cc3ccco3)c(=O)c3oc4ccccc4c32)c1,-13%,22%,-14%,-28%[59 µM],.,.
CCOc1ccc(S(=O)(=O)Nc2cccc(-c3ccc(OCC)nn3)c2)cc1,-29%,-7%[57 µM],-7%,?,.,.
COc1ccc(-c2nc(Cn3c(SCc4ccccc4F)nc4ccncc43)c(C)o2)cc1OC,-29%,17%,-25%,?,.,.
Cn1c2ccccc2c2cc(C(=O)OCC(=O)N3CC(=O)Nc4ccccc43)sc21,5%,40%,-4%,50µM*,-5%,-14%
N#Cc1cccc(S(=O)(=O)N2CCN(S(=O)(=O)c3ccc4c(c3)OCCO4)CC2)c1,-8%,9%[57 µM],.,.,.,.
O=C(CSc1cccc2cccnc12)OCC(=O)c1ccccc1,35µM*,-6%,1%[57.1 µM],16%,0%,9%
COc1ccc(Cn2c(=O)[nH]c3cc(C(=O)NCCCN4CCCCCC4)ccc3c2=O)cc1,14µM*,1%,-24%,56µM*,-5%,6%
CSc1ccc(/C=N/N2CCN(Cc3ccc(Cl)cc3)CC2)cc1,?,-12%,22µM*,?,.,-4%
CCOC(=O)c1cc(OC(=O)c2ccc(C)cc2)n(-c2ccccc2)n1,-12%,89%,13%,53%[59 µM],.,.
